In the library only some 7.9% were active in any assay of this set; here they are far more common.
MCF10A rereplic – inducers of DNA re-replication in MCF 10A breast cells; MCF 10A DNA re-replication, Hoechst nuclear intensity, 48 h; Potency, µM (series often up to 46.1 µM), hits mostly activators; hit rate 2.9% among 350,000; AID 624296; also: nearly all actives have a fitted effect of over 50% in size
SW480 rerep – DNA re-replication induction in SW480 cells | hit rate 1.8% among 340,000 | Potency, µM (highest dose often 46.1 µM), hits mostly activators | SW480 DNA re-replication, Hoechst DNA content imaging, 48 h; also: nearly all actives have a fitted effect of over 55% in size
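Cells (250 per well) received 23 nL compound or DMSO by pin tool and were kept 48 hr at 37 C, 5% CO2. Nuclei were then stained with Hoechst for 40 min and scanned for DNA content.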
HT1080NT lethal – kills 2HG-producing HT-1080-NT fibrosarcoma cells; Potency, µM (titrated, usually from 46.1 µM), most hits filed as cytotoxic; hit rate 1.6% among 360,000; HT-1080-NT fibrosarcoma viability, CellTiter-Glo ATP luminescence, 48 h;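 also: NT is the 2HG producing partner of a matched IDH1 knockdown line; nearly all actives have a fitted effect of over 55% in size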
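HT-1080-NT; 750 cells/well; 5% FBS RPMI; 48 h compound, 37 degrees C; CellTiter-Glo luminescence; curve fitting and curve-class assignment.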
KB-V1 cytotox – KB-V1 MDR subline cytotoxicity; KB-V1 MDR cells viability, CellTiter-Glo, 72 h; Potency, µM (top dose mostly 46.1 µM), actives largely listed as cytotoxic; hit rate 3.4% among 400,000; AID 1347076; also: nearly all actives have a fitted effect of over 60% in size
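qHTS viability screen in drug-selected KB-V1 MDR cells: 72 h compound treatment at 37 degrees C, ATP luminescence end point.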
KB-3-1 cytotox – KB-3-1 parental cell cytotoxicity; Potency, µM (titrated, usually from 46.1 µM), most hits filed as cytotoxic; hit rate 1.4% among 400,000; KB-3-1 viability, CellTiter-Glo ATP luminescence, 72 h; also: nearly all actives have a fitted effect of over 60% in size
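Cytotoxicity in the drug-sensitive parental line KB-3-1 was scored as loss of CellTiter-Glo luminescence following 72 h incubation with compound. Values come from curve fitting of normalized concentration-response data.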
HT1080 IDH1KD tx – toxicity to HT-1080 IDH1 knockdown cells (counter line); Potency, µM (series often up to 46.1 µM), actives largely listed as cytotoxic; HT-1080 IDH1 knockdown viability, ATP luminescence, 48 h; AID 686971; hit rate 2% among 360,000
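Cytotoxicity counter-line: IDH1KD HT-1080, 48 h, CellTiter-Glo. Curves classed by r2, magnitude and activity.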
Hits are given with their value; i = inactive; ? = inconclusive; nt = not tested or not shown; [ ] = dose if it differs, or a comment. Calls follow the shape of the dose curve; as a rule, active = well fitted curve in the direction sought with a large enough effect; inconclusive = small, poorly fitted or top-dose-only effect, or another doubt; inactive = no such curve, though single readings can be large; an effect the other way counts as inactive or inconclusive.

SMILES	MCF10A rereplic	SW480 rerep	HT1080NT lethal	KB-V1 cytotox	KB-3-1 cytotox	HT1080 IDH1KD tx
CCCCN(CC)CCNC(=S)Nc1ccc2nc(N3CCN(C)CC3)cc(C)c2c1	i	?	26µM	i	?	?
Cc1cccc(C(=S)N2CCOCC2)n1	i	i	i	i	i	i
O=C(Nc1ccc(S(=O)(=O)N2CCOCC2)cc1)c1ccc([N+](=O)[O-])o1	?	i	18.4µM	?	?	8.2µM
Cc1csc(NC(=O)CSc2nnc(-c3ccccc3)o2)n1	?	i	i	?	i	i
COc1ccc(-c2oc3ccc(-c4ccc5c(c4)OCO5)cc3c2-c2ccc(OC)nc2)cc1	i	i	i	?	i	i
O=c1oc2ccc3ccccc3c2cc1-c1nc2ccccc2o1	?	18.4µM	i	i	i	i
CC(=O)n1cc(C(C[N+](=O)[O-])SCCN)c2ccccc21 (stereo unspecified)	5.2µM	6.5µM	?	?	?	?
CCOC(=O)[C@]12CCC=C1N(Cc1cccc3ccccc13)C(=O)[C@H](CC(=O)NCc1ccc(OC)c(OC)c1)C2	nt	nt	?	?	6.5µM	?
COc1cccc(CNC(=O)COc2ccc(C(=O)c3ccccc3)cc2)c1	?	?	?	21µM	?	?
CN(C(=O)COC(=O)c1nc(Cl)c(Cl)c(Cl)c1Cl)C1CCS(=O)(=O)C1 (stereo unspecified)	3.7µM	?	16µM	?	?	5.8µM
Cc1nc(Cl)c(C(=O)NC(=O)Nc2cccc(C(F)(F)F)c2)c(C)c1[N+](=O)[O-]	i	?	i	?	10µM	i
CC1CCN(C(=O)c2cc(Cl)ccc2NC(=O)c2ccco2)CC1	i	i	i	?	i	i
Cc1csc(=O)n1CC(=O)OCC(=O)Nc1cc(Cl)ccc1[N+](=O)[O-]	i	i	i	nt	nt	i
COc1cc2c3nnc(-c4ccc(F)cc4)c-3cn(Cc3cccc(C)c3)c2cc1OC	?	21µM	i	i	?	i
Cc1ccc(-c2nnn3c2nc(NC2CCC(C)CC2)c2ccccc23)cc1 (stereo unspecified)	nt	nt	nt	i	i	nt
COc1nc(N)nc(N)c1NS(=O)(=O)c1ccc(C)cc1	i	i	i	i	i	i
O=C(COC(=O)c1ccc(NS(=O)(=O)c2cccs2)cc1O)NCc1ccccc1	2.3µM	7.3µM	2.6µM	13µM	5.8µM	3.7µM
COc1ccccc1OCc1ccc(C(=O)NC(C)(C)C)o1	i	i	i	i	i	i
CCC(C)C(NC(=O)c1ccccc1)C(=O)N1CCN(C(=O)c2ccccc2)CC1 (stereo unspecified)	nt	nt	i	i	i	i
CN1CCN(c2ccc(NC(=O)COc3cccc4ccccc34)cc2)CC1	i	i	?	i	i	i
COC(=O)c1ccc(Nc2cc(C)nc3ccccc23)cc1	?	?	18µM	?	?	21µM
CC(NC(=O)c1ccc(CS(=O)(=O)c2ccc(Cl)cc2)o1)c1ccc2c(c1)OCCO2 (stereo unspecified)	?	i	i	10.3µM	i	i
OCCN1CCN(CCC=C2c3ccccc3Sc3ccc(Cl)cc32)CC1	i	i	nt	nt	nt	nt
CN(Cc1ccccc1)C(=O)c1ccccc1NC(=O)C1CC1	i	i	i	i	i	i
CCOc1ccc(S(=O)(=O)Nc2ccc3oc(C)c(C(=O)OCCOC)c3c2)cc1	nt	nt	nt	?	5.8µM	nt
SMILES	MCF10A rereplic	SW480 rerep	HT1080NT lethal	KB-V1 cytotox	KB-3-1 cytotox	HT1080 IDH1KD tx
OC[C@@H]1CN(Cc2ccc(-c3ccccc3)cc2)C[C@H](n2cnc3c(NC4CCC4)ncnc32)O1	nt	nt	13µM	?	?	16µM
Cc1ccc(NC(=O)CN2CCCN(S(=O)(=O)c3ccc(Br)s3)CC2)cc1	i	i	i	4.6µM	i	i
CN(C)CC(=O)N[C@@H]1CC[C@@H](CCNS(=O)(=O)c2ccccc2)O[C@@H]1CO	nt	nt	i	i	i	i
COc1cccc(C2C(C#N)=C(N)Oc3cc(N)ccc32)c1OC (stereo unspecified)	i	i	i	i	i	i
O=C1C2C3C=CC(C3=C(c3ccccc3)c3ccccc3)C2C(=O)N1CCO (stereo unspecified)	i	i	i	21µM	i	i
CCc1ccc(C2c3[nH]c4ccccc4c3CCN2C(=O)CN2CCN(CC)CC2)cc1 (stereo unspecified)	?	?	23µM	i	?	?
OC[C@@H]1CN(Cc2ccc(Cl)cc2)C[C@H](n2cnc3c(N4CCOCC4)ncnc32)O1	nt	nt	?	i	i	i
CCN(CC(=O)Nc1ccc(OC)cc1)C(=O)CSCc1c(C)noc1C	i	i	i[9.24 µM]	?	i	i
Cc1oc(-c2ccc(Cl)cc2)nc1CN1CCC(C(=O)NCc2cccs2)CC1	i	i	21µM	i	i	?
Cc1ccc(-c2nnn(CC(=O)N(CC(=O)NCC3CCCO3)c3ccc(F)c(Cl)c3)n2)o1 (stereo unspecified)	i	i	i	14.6µM	i	i
O=C(NCCc1ccccc1)c1cc(-c2ccccc2)nc2n[nH]c(-c3ccccc3)c12	nt	nt	nt	i	i	nt
COc1cccc(CN2CCCN(S(=O)(=O)c3ccc(Br)cc3)CC2)c1	?	?	i	?	i	i
Cc1ccc(C(C(=O)NCc2ccco2)N(C(=O)CNC(=O)c2cccs2)c2c(C)cccc2C)cc1 (stereo unspecified)	18.4µM	?	i	i	i	i
Cc1cccc(C)c1-n1nnnc1-c1nc2cc3ccccc3cc2[nH]c1=O	nt	nt	0.65µM	6.5µM	1µM	0.37µM
Oc1cc(-c2cccnc2)cc2cccnc12	10.3µM	?	nt	?	?	nt
Oc1c(C(Nc2ccccn2)c2ccccc2)ccc2cccnc12 (stereo unspecified)	nt	nt	nt	i	i	nt
Cc1ccc(C(=O)CSc2nnc(-c3cccnc3)n2N)cc1	?	?	?	7.3µM	?	?
O=C1CSCc2nc3ccccc3n21	i	i	i	i	i	i
CN(C)S(=O)(=O)c1ccc(-c2cn3ccccc3n2)cc1	i	i	?	16.4µM	i	?
COc1cc(Cl)c(CC(=O)c2c[nH]c3ccccc23)cc1OC	i	i	i	?	13µM	i
Cc1ccc(-c2nn(-c3ccccc3)cc2CO)cc1	i	i	i	i	i	i
CCn1c2ccccc2c2cc(NC(=O)CSc3nnc(-c4cccc(C)c4)o3)ccc21	?	?	i	?	23µM	i
Cc1nn(-c2ccccc2)c2c1cc1c(=O)[nH]c(=O)nc-1n2-c1cccc(C(F)(F)F)c1	nt	nt	nt	?	i	nt
O=C(Cn1cnc2c(nnn2Cc2ccccc2)c1=O)NCc1ccccc1Cl	i	i	i	i	i	i
Cc1onc(-c2ccccc2)c1C(=O)OCc1nnc(-c2ccc([N+](=O)[O-])cc2)o1	i	i	i	15µM	i	i

High-throughput results from PubChem.
